Among the test systems are SR leukemia; RPMI-8226 leukemia; OVCAR-8 ovarian; OVCAR-5 ovarian; OVCAR-4 ovarian; SK-OV-3 ovarian; IGROV1 ovarian; OVCAR-3 ovarian; HS 578T breast; NCI/ADR-RES ovarian.
Assay in all cases: NCI-60 one-dose screen, 48 h (100 = growth as untreated, 0 = no growth, -100 = all killed)
Conditions in all cases: 10 µM unless noted

Values joined by “and” are separate entries in the source; they are usually repeats but may differ in a detail not shown here. Equal values may be shown once. About 83,000 compounds went through this panel and 20% of them were active in at least one assay; those are over-represented in the sample as a whole.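 Note: values are percent growth. 100 is the growth of untreated cells, values between 100 and 0 indicate rising inhibition; between -100 and 0 indicates cell death.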 Active and inactive are the calls of the source. The calls were made as follows: active = growth percent below 10; inactive = the rest.

For the compound `Cc1cc(N2CCN(CC(=O)Nc3ccc4c(ccn4Cc4ccccc4)c3)CC2)nc(N2CCCCCC2)n1`, the growth is 29.2% (inactive) in the experiment on SR leukemia; 41.5% (inactive) in the experiment with RPMI-8226 leukemia; 31.6% (inactive) in the experiment on OVCAR-8 ovarian; 75.6% (inactive) in the experiment with OVCAR-5 ovarian; 51.8% (inactive) in the experiment on OVCAR-4 ovarian; 48.2% (inactive) in the experiment on SK-OV-3 ovarian. The growth in the experiment on IGROV1 ovarian is 42.3% (inactive); with OVCAR-3 ovarian it was 62.8% (inactive); with HS 578T breast, 62.8% (inactive); with NCI/ADR-RES ovarian, 39.6% (inactive).

Turning to `CCCCCO/N=C\c1c2c(O)c3c(O)c(C)c4c(c3c1O)C(=O)C(C)(O/C=C\C(OC)C(C)C(OC(C)=O)C(C)C(O)C(C)C(O)C(C)/C=C\C=C(\C)C(=O)N2)O4` (stereo not given), the growth in the experiment on SR leukemia was 13.5% (inactive); in the experiment with RPMI-8226 leukemia, 13.1% (inactive); with OVCAR-8 ovarian, 26.7% (inactive); in the experiment with OVCAR-5 ovarian, 49.2% (inactive); in the experiment with OVCAR-4 ovarian, 30.3% (inactive); in the experiment with SK-OV-3 ovarian, 33.9% (inactive). Moreover, the growth with IGROV1 ovarian was 31.1% (inactive); in the experiment with OVCAR-3 ovarian, 19.4% (inactive); with HS 578T breast, 1.16% (active); in the experiment on NCI/ADR-RES ovarian it was 25.2% (inactive).

As for `O=S(=O)(Nc1ccc(F)cc1)c1ccc(-c2cnc(C3CC3)o2)cc1`, the growth in the experiment with SR leukemia was 11.6% (inactive); with RPMI-8226 leukemia, 17.2% (inactive); in the experiment with OVCAR-8 ovarian it was 30.4% (inactive); in the experiment with OVCAR-5 ovarian, 59.1% (inactive); in the experiment on OVCAR-4 ovarian, 69.9% (inactive); with SK-OV-3 ovarian, 39.7% (inactive). Moreover, the growth in the experiment on IGROV1 ovarian was 37.9% (inactive); with OVCAR-3 ovarian it was 10.2% (inactive); with HS 578T breast, 14.1% (inactive); with NCI/ADR-RES ovarian, -0.888% (active).

Take `COc1ccc(-c2ccc(-c3ccc(C(=N)N)cn3)o2)cc1Cl`: the growth in the experiment with SR leukemia is -28.3% (active); in the experiment with RPMI-8226 leukemia, -35.5% (active); in the experiment with OVCAR-8 ovarian, 12.3% (inactive); in the experiment on OVCAR-5 ovarian it was 68.6% (inactive); in the experiment with OVCAR-4 ovarian it was 38.8% (inactive); with SK-OV-3 ovarian, 84.8% (inactive). For the same compound, the growth with IGROV1 ovarian is 68.7% (inactive); in the experiment on OVCAR-3 ovarian, -13.2% (active); with HS 578T breast it was 59.1% (inactive); with NCI/ADR-RES ovarian it was 82.8% (inactive).

For the compound `Clc1nccc2c(-c3csc(-c4c[nH]c5ccc(Br)cc45)n3)c[nH]c12`, the growth is 6.34% (active) in the experiment on SR leukemia; 44.9% (inactive) in the experiment with RPMI-8226 leukemia; 33.4% (inactive) in the experiment on OVCAR-8 ovarian; 60.1% (inactive) in the experiment with OVCAR-5 ovarian; 48.2% (inactive) in the experiment on OVCAR-4 ovarian; 27% (inactive) in the experiment on SK-OV-3 ovarian. For the same compound, the growth is 44.3% (inactive) in the experiment on IGROV1 ovarian, 62.5% (inactive) in the experiment on OVCAR-3 ovarian, 30.7% (inactive) in the experiment with HS 578T breast and 31.3% (inactive) with NCI/ADR-RES ovarian.

With `Nc1nc2ccccc2c2c(=O)c3ccc(Cl)cc3sc12`, the growth in the experiment on SR leukemia is 84.4% (inactive); with RPMI-8226 leukemia, 95.7% (inactive); in the experiment on OVCAR-8 ovarian it was 103% (inactive); with OVCAR-5 ovarian, 101% (inactive); in the experiment with OVCAR-4 ovarian, 92.1% (inactive); in the experiment with SK-OV-3 ovarian, 98.4% (inactive). Besides, the growth in the experiment on IGROV1 ovarian is 102% (inactive); in the experiment with OVCAR-3 ovarian, 104% (inactive); with HS 578T breast, 89.3% (inactive); in the experiment on NCI/ADR-RES ovarian, 110% (inactive).

For `C=C(C)[C@@H]1CC[C@]2(C(=O)O)CC[C@]3(C)[C@H](CC[C@@H]4[C@@]5(C)CCC(N)C(C)(C)[C@@H]5CC[C@]43C)[C@@H]12` (stereo not given in full), the growth in the experiment on SR leukemia is -8.86% (active); in the experiment with RPMI-8226 leukemia, -33.6% (active); in the experiment with OVCAR-8 ovarian it was 20.8% (inactive); with OVCAR-5 ovarian, 96.6% (inactive); with OVCAR-4 ovarian, 36.8% (inactive); in the experiment on SK-OV-3 ovarian it was 106% (inactive). In addition, the growth with IGROV1 ovarian is 74.4% (inactive); in the experiment with OVCAR-3 ovarian, -31.5% (active); in the experiment on HS 578T breast it was 93.1% (inactive); in the experiment on NCI/ADR-RES ovarian, 69.7% (inactive).

Regarding `CCCCCCCCCCCCCCCC[N+](C)(C)CCN(Cc1ccc(OC)cc1)c1ncccn1`, the growth in the experiment on SR leukemia is -45.2% (active) and 56.8% (inactive); in the experiment on RPMI-8226 leukemia, 27.2% (inactive); in the experiment with OVCAR-8 ovarian, -72.8% (active) and 56.4% (inactive); in the experiment on OVCAR-5 ovarian, -37% (active) and 67.2% (inactive); in the experiment on OVCAR-4 ovarian, -8.05% (active) and 31.3% (inactive); in the experiment with SK-OV-3 ovarian it was 14.6% (inactive) and 67.4% (inactive). Besides, the growth with IGROV1 ovarian was -70.4% (active); with OVCAR-3 ovarian, -100% (active) and 45.5% (inactive); with HS 578T breast it was -72.9% (active) and 84.5% (inactive); in the experiment with NCI/ADR-RES ovarian, 72.2% (inactive) and 105% (inactive).

`c1cc(NCCCCN2CCOCC2)c2ccc3c(ccc4c(NCCN5CCOCC5)ccnc43)c2n1`: the growth was -7.92% (active) in the experiment on SR leukemia; 98.2% (inactive) in the experiment with RPMI-8226 leukemia; 79.2% (inactive) with OVCAR-8 ovarian; 111% (inactive) in the experiment on OVCAR-5 ovarian; 91.5% (inactive) in the experiment on OVCAR-4 ovarian; 101% (inactive) with SK-OV-3 ovarian. The growth is 65.6% (inactive) in the experiment on IGROV1 ovarian, 105% (inactive) in the experiment with OVCAR-3 ovarian, 88.6% (inactive) in the experiment on HS 578T breast and 88.1% (inactive) with NCI/ADR-RES ovarian.

Regarding `Cc1ccc(-c2nc([P+](c3ccccc3)(c3ccccc3)c3ccccc3)c(Nc3ccccc3)o2)cc1`, the growth was -27.1% (active) with SR leukemia; -50.4% (active) in the experiment on RPMI-8226 leukemia; -21.5% (active) in the experiment on OVCAR-8 ovarian; 8.46% (active) with OVCAR-5 ovarian; -5.24% (active) in the experiment with OVCAR-4 ovarian; -9.23% (active) in the experiment on SK-OV-3 ovarian. Also, the growth is 15% (inactive) in the experiment on IGROV1 ovarian, -12.1% (active) in the experiment with OVCAR-3 ovarian, -31.1% (active) in the experiment on HS 578T breast and -3.38% (active) with NCI/ADR-RES ovarian.

In the case of `COc1cccc(C2C(C#N)=C(N)Oc3cc(OCCCCCC[P+](c4ccccc4)(c4ccccc4)c4ccccc4)ccc32)c1` (stereo not given), the growth in the experiment on SR leukemia was -48.8% (active); in the experiment on RPMI-8226 leukemia, -36.4% (active); with OVCAR-8 ovarian, 1.01% (active); with OVCAR-5 ovarian, -2.3% (active); with OVCAR-4 ovarian it was 2.58% (active); with SK-OV-3 ovarian it was -33.5% (active). Besides, the growth with IGROV1 ovarian was -55.8% (active); in the experiment with OVCAR-3 ovarian it was -81.3% (active); in the experiment with HS 578T breast it was -16.5% (active); in the experiment with NCI/ADR-RES ovarian, 85.2% (inactive).

On to `Cc1nc(-n2[nH]c(=O)ccc2=O)sc1N=Nc1ccccc1`, for which the growth with SR leukemia was 105% (inactive); in the experiment on RPMI-8226 leukemia it was 100% (inactive); with OVCAR-8 ovarian it was 103% (inactive); in the experiment with OVCAR-5 ovarian it was 100% (inactive); in the experiment on OVCAR-4 ovarian, 104% (inactive); in the experiment on SK-OV-3 ovarian it was 103% (inactive). In addition, the growth in the experiment with IGROV1 ovarian is 95.5% (inactive); in the experiment on OVCAR-3 ovarian, 114% (inactive); in the experiment on HS 578T breast, 95.5% (inactive); with NCI/ADR-RES ovarian it was 108% (inactive).

With `COc1ccc(C2Nc3nc(SC)nc(N)c3N=C3c4ccccc4CCC32)cc1` (stereo not given), the growth was 66% (inactive) in the experiment on SR leukemia; 67.5% (inactive) with RPMI-8226 leukemia; 70.5% (inactive) with OVCAR-8 ovarian; 107% (inactive) in the experiment with OVCAR-5 ovarian; 53.9% (inactive) in the experiment with OVCAR-4 ovarian; 97% (inactive) with SK-OV-3 ovarian. Moreover, the growth is 55.2% (inactive) with IGROV1 ovarian, 65.2% (inactive) in the experiment with OVCAR-3 ovarian, 97.1% (inactive) with HS 578T breast and 56.2% (inactive) with NCI/ADR-RES ovarian.

(Values after PubChem BioAssay (NCI).)
